# aSyn UTR inh – MLPCN primary screen, SNCA 5' untranslated region; alpha-synuclein 5'UTR reporter, inhibitor activity; inhibition, % (tested at 7.5 µM); hit rate 0.82% among 300,000; in the data active = inhibition above about 60%;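 note: H4 neuroglioblastoma cells stably carrying SNCA 5'UTR luciferase fusion; 0% = DMSO wells and 100% = positive control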
# KLF5 inh – inhibitors of KLF5 expression | DLD-1 KLF5 promoter-luciferase reporter, luminescence | inhibition, % at 5 µM | hit rate 0.23% among 290,000;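 active = inhibition above a per-plate limit of that plate's mean compound inhibition plus 3 SD, cut at about 60% in these data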;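 note: 0% = DMSO wells and 100% = LY294002 at 200 µM; higher means less KLF5 promoter-driven luciferase light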
# IEC-6 cytotox – IEC-6 cytotoxicity, counter-screen for KLF5 inhibitors; luminescence viability; hit rate 0.78% among 290,000; inhibition, % at 5 µM;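 note: 0% = plate median of test compound wells and 100% = cytotoxic reference compound wells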
# APP 5UTR inh – APP translation inhibition | AID 1285 | hit rate 0.82% among 190,000 | inhibition, % at 2 µM | SH-SY5Y APP 5'UTR-luciferase reporter, luminescence;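 active = inhibition above a set limit, derived from the sample mean plus 3 SD, cut at about 45% in these data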
# BaF3 parental – counter-screen for JAK2V617F inhibitors: parental Ba/F3 viability inhibitors; hit rate 1.1% among 220,000; inhibition, % at 5.6 µM; CellTiter-Glo ATP luminescence;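 active = inhibition above a per-campaign cutoff, the mean inhibition of all tested compounds plus 3 SD, cut at about 27% in these data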;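 note: 0% = DMSO wells and 100% = JAK Inhibitor I control wells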
# Ba/F3 V617F tox – reduce viability of Ba/F3 cells dependent on JAK2V617F; Ba/F3 EpoR-JAK2V617F viability, ATP luminescence; inhibition, % at 5.6 µM; hit rate 1.1% among 220,000;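 active = inhibition above the campaign mean plus 3 SD over all tested compounds, cut at about 24% in these data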;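 note: cytokine-independent growth of Ba/F3 cells driven by EpoR plus mutant JAK2; 0% = DMSO-treated cells and 100% = JAK inhibitor I control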
# IEC-6 tox confirm – IEC-6 cytotoxicity, confirmation assay. inhibition, % at 5 µM. hit rate 63% among 1,900. IEC-6 rat intestinal epithelial viability, luminescence. shares compounds with IEC-6 cytotox;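 note: 0% = vehicle and 100% = reference cytotoxic drug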
# The depositor's hits bear a star; · = no result given. In the library only some 2.2% were active in any assay of this set; here they are far more common. Cut-off read from the data, not from the text of the source, unless noted: active = inhibition above about 22%; inactive = the rest.
SMILES,aSyn UTR inh,KLF5 inh,IEC-6 cytotox,APP 5UTR inh,BaF3 parental,Ba/F3 V617F tox,IEC-6 tox confirm
CN1c2cccc3cccc(c23)N(C)C1c1cccs1,-1,-41,24*,0,9,0,3
CCN(CC)c1ccc2c(Cl)c(Br)c(=O)oc2c1,2,-25,50*,5,3,1,27*
COc1ccc(C(=O)n2c(-c3ccco3)nc3ccccc32)cc1,-100,25,48*,50*,8,10,36*
O=C(NCc1csc(-c2cccs2)n1)Nc1cccc(Cl)c1,-18,0,2,·,0,1,·
COc1ccc2nc(C)cc(SCC(=O)N/N=C/c3ccccc3)c2c1,0,9,-8,2,2,1,·
O=C(NC1=C(Nc2ccc(F)cc2)C(=O)c2ccccc2C1=O)c1ccc(Cl)cc1,-57,0,4,5,-1,-3,·
CC(=O)c1ccc(Nc2c3c(nc4ccccc24)CCCC3)cc1,-195,-10,25*,·,-4,2,20
COC(=O)C(C)Oc1ccc(Cl)c(CN2OCC(C)(C)C2=O)c1 (stereo not drawn),8,·,·,·,·,·,·
CC(C)c1nnc(NC(=O)c2nc(S(=O)(=O)Cc3ccc(F)cc3)ncc2Cl)s1,-43,2,19,·,·,·,·
COc1cc(/C=C/C(=O)O)ccc1O,-8,·,·,·,·,·,·
Cc1ccc(Cn2c(-c3nonc3N)nc3ccccc32)cc1,23,21,6,6,3,3,·
O=C(Nc1cccc(NC(=O)c2ccc([N+](=O)[O-])o2)c1)c1ccco1,-66,-9,99*,·,·,·,35*
NC(=O)c1sc2nc3c(c(-c4ccco4)c2c1N)CCC3,20,19,-18,10,5,4,·
CCOc1cc(CNc2ccc3c(c2)OCCO3)cc(Br)c1OCC,97*,7,83*,95*,74*,74*,53*
CCN(CC)c1ccc(/C=N/NC(=O)c2cnccn2)cc1,-85,7,43*,74*,74*,78*,56*
CC(CCc1ccccc1)N(C)CC(O)c1cccc([N+](=O)[O-])c1 (stereo not drawn),12,-12,-3,·,0,-3,·
O=C(c1cccc(N2CCCC2=O)c1)N1CCN(c2cccc(Cl)c2)CC1,12,13,44*,·,·,·,17
COc1ccc(C(=O)C(CCC(CNC(C)(C)C)C(=O)c2ccc(OC)cc2)CNC(C)(C)C)cc1 (stereo not drawn),65*,-3,71*,97*,101*,102*,60*
CC(=O)Nc1ccc(NC(=O)C(C)OC(=O)c2cc(S(=O)(=O)N(C)C)ccc2N2CCCC2)cc1 (stereo not drawn),9,·,·,·,·,·,·
Nc1cccc(C(=O)OCC(=O)Nc2cccc3c2C(=O)c2ccccc2C3=O)c1,16,-24,2,10,4,1,·
COCCCNC(=S)N/N=C/c1cccc(OC)c1O,·,40,60*,·,0,-3,18
COn1c(=O)c(-c2cccs2)[n+]([O-])c2ccccc21,-18,15,9,8,3,4,·
Cc1cc(C)c[n+](-c2nc3ccccc3nc2C(=C=[N-])C#N)c1,-27,6,4,-3,3,0,·
Cc1ccc(NC(=O)CCNC(=O)c2ccco2)cc1Cl,10,-10,1,·,·,·,·
O=C(COC(=O)CNS(=O)(=O)c1ccc(Br)cc1Cl)NC1CC1,5,·,·,·,·,·,·
SMILES,aSyn UTR inh,KLF5 inh,IEC-6 cytotox,APP 5UTR inh,BaF3 parental,Ba/F3 V617F tox,IEC-6 tox confirm
COc1ccc(-c2nnc(SCC(=O)c3cc(C)n(Cc4cccs4)c3C)o2)cc1,-4,-13,2,-5,2,0,·
CN1C(=O)/C(=C/c2cn(CC(=O)NCc3ccco3)c3ccccc23)NC1=S,26,18,9,-2,9,1,·
CCOC(=O)Nc1ccc2c(c1)N(C(=O)CCN(CC)CC)c1ccccc1S2=O (stereo not drawn),-20,-2,23*,·,·,·,13
COc1ccc(NC(=S)NNC(=O)c2ccccc2OC(F)F)cc1,-49,-24,39*,26,55*,76*,23*
COc1cc2ncnc(Nc3cccc(Cl)c3)c2cc1OC,·,-32,21,·,-1,2,·
CCOCCCNC(=S)N1CCCC(c2nc3ccc(C)cc3[nH]2)C1 (stereo not drawn),10,-5,0,-26,0,1,·
CCn1c(C)c(C(=O)c2ccccc2)c(C#N)c1C(=O)O,3,-54,8,·,·,·,·
Cc1ccc2nc(SCC(=O)Nc3cc(C(F)(F)F)ccc3N3CCOCC3)[nH]c2c1,96*,55,82*,94*,75*,78*,60*
CN1CCN(c2ccc([N+](=O)[O-])cc2C(=O)c2ccc(Cl)cc2)CC1,37,0,49*,6,4,-3,50*
CCC(NC(=O)Nc1nnc(C(F)(F)F)s1)(C(F)(F)F)C(F)(F)F,109*,-9,26*,-2,89*,98*,92*
O=[N+]([O-])c1cccnc1S(=O)(=O)c1ccccc1,-7,20,41*,·,·,·,9
Cc1ccc2nc(Cl)c3cc(C(=O)NCCCN4CCCC4)sc3c2c1,-56,-14,10,3,7,6,·
Cc1cc(NC(=O)CCC(=O)N(CC(=O)NC2CCCC2)c2ccc(Cl)c(Cl)c2)no1,10,-10,-4,·,·,·,·
COc1cc(C(=O)N(C)CCOc2ccccc2)ccc1OCC(=O)Nc1cccc(C(F)(F)F)c1,-6,·,·,·,·,·,·
Cc1[nH]c2ccccc2c1/C=N/NC(=O)c1cc(-c2ccncc2)nc2ccccc12,33,30,40*,·,·,·,54*
CCC(=O)NC(Nc1c(C)n(C)n(-c2ccccc2)c1=O)C(Cl)(Cl)Cl (stereo not drawn),-7,-11,-4,-8,11,4,·
CCSc1ncc(Cl)c(C(=O)Nc2ccc(S(N)(=O)=O)cc2)n1,5,-12,2,·,·,·,·
COC(=O)C1(C)CN(S(=O)(=O)c2ccc(C)cc2)c2cc(OC)ccc2C1=O (stereo not drawn),14,-9,7,-7,3,2,·
C/C(=N\NC(=O)c1cc2ccccc2cc1O)c1cc2ccccc2o1,-35,-30,-8,·,-2,-2,·
COc1ccc(OCC(=O)Nc2ccccc2-c2ccccc2)cc1,21,10,28*,11,7,4,15
COc1cc(/C=C/c2ccc3cccc(O)c3n2)cc(OC)c1OC,-24,0,30*,·,·,·,4
CCOc1ccc2nc(-c3ccccc3)[nH]c2c1,2,14,42*,-142,54*,71*,30*
CC1CC(C)CN(C(=O)CNC(=O)c2ccc3ccccc3c2)C1 (stereo not drawn),-3,-44,8,·,·,·,·

# Bioassay records deposited in PubChem by several laboratories.
